Compound activity from PubChem BioAssay.
Pf Dd2 inh: Plasmodium falciparum Dd2 growth inhibition | P. falciparum Dd2 growth, SYBR Green, 72 h | Potency, µM (series often up to 28.9 µM), for the others: at the top dose activity, negative = inhibition, hits mostly inhibitors | 120,000 tested, 4.3% active | AID 1347417; active means well fitted inhibition curve with a large enough effect;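 further: plate controls were DMSO vehicle for no effect and reference drug for full effect; nearly all actives have a fitted effect of over 65% in size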
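Readout: SYBR Green fluorescence, 485 nm excitation, 535 nm emission, after ~16 h lysis at 37C. Before that, Dd2-infected red cells (2.5% hematocrit) grew 72 h with compound, 29 uM top final concentration.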
* = called active by the depositor; i = inactive; [ ] = remark or other dose. The sample as a whole holds a higher share of hits than the screen did. Potency means the concentration at half of the fitted maximal effect.

SMILES	Pf Dd2 inh
CN1CCc2c(sc(NC(=O)CSc3ccc(F)cc3)c2-c2nc3ccccc3s2)C1	12.6µM*
Cn1nccc1C(=O)N1CCC(c2noc(-c3ccccc3)n2)C1 (configuration not stated)	22.6%[5.79 µM]
Cc1ccc(F)c(OC2(C(=O)O)CCN(c3cnc4ccccc4n3)CC2)c1	-8.8%
C[C@@H]1C(=O)O[C@H]2[C@H]1CC[C@@]1(C)Cc3sc(NC(=O)Nc4ccc(Oc5ccccc5)cc4)nc3[C@@H](C)[C@H]21	11.2µM*
O=C(c1coc(CN2CCOCC2)c1)N1CCC2(CC1)[C@H](O)C[C@@H]2O	-10.7%
COc1ccc2c(c1)c1c(c(=O)n(-c3ccc(F)c(Cl)c3)c(=O)n1Cc1ccccc1F)n2C	15.5%
Cc1ncc(CN2CCN(C(=O)c3cccn3C3CC3)CC(O)C2)[nH]1 (configuration not stated)	-7.9%
CC(C)c1noc(CC2CCN(C(=O)c3ccccn3)CC2)n1	61.8%
COc1ccc(-c2cc(C(=O)NCc3c(C)cc(C)[nH]c3=O)c3c(c2)N(C(C)C)CCO3)cc1OC	i
O=C(NCCCc1nnc2ccccn12)C1CC(=O)N(c2n[nH]c3ccccc23)C1 (configuration not stated)	-19.0%
O=C(Nc1ccc(C(F)(F)F)cc1)c1cc(S(=O)(=O)NC2CCCCCC2)ccc1F	5.62µM*
COc1ccccc1NC(=O)C1=C(C)Nc2ncnn2C1c1ccccc1C(=O)O (configuration not stated)	1.26µM*
O=C(NCc1csc(-c2ncccn2)n1)C1COc2ccccc2C1 (configuration not stated)	0.6%
CCc1cccc(NC(=O)C2Cn3cccc3C(=O)N2)c1 (configuration not stated)	i
O=C1CCCN1CCCN1C(=O)[C@@H]2C[C@@H](O)CN2C2(CN(C3COC3)C2)C1=O	37.6%[44.1 µM]
CC(C)CCN1CCCC2(C1)C(=NC1CCCCC1)NC(=O)N2c1cc(F)cc(F)c1 (configuration not stated)	3.98µM*
O=C(OCc1ccccc1)N1CCC2(CC1)C(=NC1CCCC1)NC(=O)N2c1cc(F)cc(F)c1	i
COCCNC(=O)C1CCN(C(=O)C2CN(c3ccc(OC)cc3)C(=O)N2)C1 (configuration not stated)	-15.2%
O=C(c1cccc(Cl)c1)N1CCN(C2CCN(CCc3ccccc3)C2=O)CC1 (configuration not stated)	i
CC(C)CC1=NS(=O)(=O)c2cc(NC(=O)C3CC3)ccc2N1c1ccccc1	2µM*
CCOc1ccc(NC(=O)c2nnn3cc(C)[nH]c(=O)c23)cc1	0.631µM*
COc1ccc(C(=O)N2CCCC3(CN[S+](=O)([O-])c4ccccc4N3)C2)cc1 (configuration not stated)	-16.4%
C=CCN1CCN(C(=O)[C@@H]2C[C@@H](O)CN2C2CCN(C(=O)c3cccc(OC)c3)CC2)CC1	-17.6%
Cc1ccc(OC2CN(C(=O)c3ccc(F)cc3)C2)cc1C	-30.2%[44.1 µM]
O=c1ccc2cc(S(=O)(=O)N3CCC4(CCCNC4)C3)ccc2o1 (configuration not stated)	-13.4%
SMILES	Pf Dd2 inh
C#CCNC(=O)CC[C@H]1CNC(=O)[C@@H]2[C@@H](CCN2Cc2ccc(C)cc2)N1C	i
Cc1nc(N2CCN(C(=O)Cc3cccs3)CC2)cc(C(F)(F)F)n1	i
CNC(=O)[C@@H]1C[C@@H](n2cc(CN(C)C(=O)Nc3ccccc3)nn2)CN1	1.3%
N#Cc1cccc(NC(=S)N[C@H]2CO[C@H]3[C@@H]2OC[C@@H]3n2nnnc2Oc2ccc3c(c2)OCO3)c1	-28.8%
O=C1NCc2ccccc2CC12CCCN2Cc1ccc(Cl)cc1 (configuration not stated)	-13.1%
CC(C)NC(=O)c1ccc(CN2C(=O)NC3(CCS(=O)(=O)CC3)C2=O)cc1	-9.2%
COCCO[C@H]1C(=O)N(C2CCN(C(=O)C3CCOCC3)CC2)[C@H]1c1ccncc1	29.8%
Cc1cccc(NC(=O)c2ccc(N3CC4CC(C3)[C@H]3CCCC(=O)N3C4)nc2)c1 (some centres not stated)	i
O=C(Nc1cccc(C(F)(F)F)c1)Nc1ccc2snnc2c1	1.12µM*
COc1ccc(CCNC(=O)c2ccc3c(Cl)c4c(nc3c2)CCCC4)c(OC)c1	-22.6%
O=C1NCC2(CCN(Cc3ccc(F)cc3)CC2)Oc2ccccc21	-12.4%
CC(C)c1ccc(NC(=O)CSC2=Nc3ccccc3C3=NC(CCC(=O)NCc4ccc(F)cc4)C(=O)N23)cc1 (configuration not stated)	-11.4%
O=C1CC(c2ccccc2)N(C(=O)c2ccsc2)CCCCCN1 (configuration not stated)	-6.0%
CCCCOc1ccc(C(=O)Nc2sc3c(c2C(=O)OCC)CCCCC3)cc1	-16.9%
C[C@H]1[C@@H]2[C@@H](O)C([C@H](C)C(=O)NCc3cccnc3)CC[C@@]2(C)CC[C@@H]1NC(=O)c1ccc(C#N)cc1 (some centres not stated)	-5.9%
Cc1ccc(C(=O)N2CCn3c(nn(-c4cccc(Cl)c4)c3=O)C2)cc1	2.7%
O=C(CN1C(=O)COc2ccc(C(=O)COc3cccc(F)c3)cc21)NCc1ccc2c(c1)OCO2	i
CC(C)c1noc(-c2cccn3c(CNC(=O)Cc4ccccc4Cl)nnc23)n1	i
COc1ccc(NC(=O)C2CC(=O)N(c3n[nH]c4cccc(F)c34)C2)cc1 (configuration not stated)	3.1%
CN(C)c1ccc(CN2CCC3(CC2)NC(=O)c2ccccc2O3)cc1	i
COc1ccccc1CNC(=O)C1CCN(C(=O)c2nnn3c2COC(c2ccc(C)cc2)C3)CC1 (configuration not stated)	4.6%
COc1ccc(C(=O)N2CCC3(CC2)NC(=O)N(c2cccc(F)c2)N3)cc1	11.2µM*
